IL1B secr inh = inhibitors of inflammasome signaling (IL-1 beta secretion); THP-1 LPS/ATP IL-1B secretion, AlphaLISA, 16 h; stronger effect = lower value; AID 743279; activity change, % at 57.5 µM; actives 4.7% (n = 360,000); in the data active = activity change below about -50%; inconclusive = mostly about -30% to -49%
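THP-1 cells pretreated 1 hr with compounds (up to 57.5 uM final), then stimulated with LPS (250 ng/mL final) plus ATP (1.25 mM final); secreted IL-1B measured by AlphaLISA after 16 hr, decreased signal indicating inhibition.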
TDP1 cell CPT = growth inhibition of DT40 Tdp1-/-;hTDP1 cells with camptothecin (screen for TDP1 inhibitors); chicken DT40 Tdp1-/-;hTDP1 cells + 20 nM CPT, ATP luminescence, 48 h; Potency, µM (top dose mostly 46.2 µM), actives largely listed as inhibitors; actives 12% (n = 420,000); AID 686979; also: nearly all actives have a fitted effect of over 55% in size
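Chicken DT40 Tdp1-/- cells stably complemented with human TDP1 were seeded at 400 cells/well in medium containing 20 nM camptothecin, exposed to pin-transferred compounds, and grown at 37 °C for at least 48 hr. Viability was read as ATP luminescence.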
SW480 rerep = induces DNA re-replication in SW480 colon adenocarcinoma cells. Potency, µM (titrated, usually from 46.1 µM), hits mostly activators. AID 624297. SW480 DNA re-replication, Hoechst DNA content imaging, 48 h. actives 1.8% (n = 340,000); also: nearly all actives have a fitted effect of over 55% in size
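First, 250 cells per well were seeded. Next, compound or vehicle (23 nL) was pinned in, plates sat 48 hr at 37 C. Finally Hoechst was added for 40 min before fluorescence scanning.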
MCF10A rereplic = inducers of DNA re-replication in MCF 10A breast cells; MCF 10A DNA re-replication, Hoechst nuclear intensity, 48 h; Potency, µM (doses to about 46.1 µM), most hits filed as activators; actives 2.9% (n = 350,000); AID 624296; also: nearly all actives have a fitted effect of over 50% in size
Chronic BCR inh = inhibitors of chronic active B-cell receptor signaling; ABC-DLBCL IkBa-CBG/CBR reporter, luminescence ratio, 4 h; Potency, µM (highest dose often 46.1 µM), most hits filed as inhibitors; actives 0.05% (n = 340,000); AID 493014; active = well fitted inhibition curve with a large enough effect in the signal ratio, with a control signal flat, not every such curve was filed as active; inconclusive = small, poorly fitted or top-dose-only effect, or effect the other way, or a change in a side signal; the % refers to the signal ratio
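Doxycycline induced both beetle luciferases in TMD8 lymphoma cells; IKK-driven degradation limits the IkappaBalpha-fused green signal, while red luminescence normalises for cell number and nonspecific effects. Compounds tested up to 46 uM, 4 hrs.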
TDP1 cell noCPT = qHTS for Inhibitors of human tyrosyl-DNA phosphodiesterase 1 (TDP1): qHTS in cells in absence of CPT; DT40 Tdp1-/- hTDP1 cells, no CPT, ATP luminescence, 48 h; Potency, µM (titrated, usually from 46.2 µM), usual class: inhibitors; actives 15% (n = 420,000); AID 686978, 2013; also: nearly all actives have a fitted effect of over 55% in size
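DT40 Tdp1-/-;hTDP1 cells, no CPT (DMSO vehicle only), 400 cells/well; compounds pin-transferred; ≥48 hr, 37 °C; CellTiter-Glo 30 min RT dark, luminescence read.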
Each line names hits and unclear results; the compound was inactive in the other large screens. Sampled rows, rich in hits. Any-hit rate of the full collection: about 19%. Unless noted, calls follow the shape of the dose curve; as a rule, active = well fitted curve in the direction sought with a large enough effect; inconclusive = small, poorly fitted or top-dose-only effect, or another doubt; inactive = no such curve, though single readings can be large; an effect the other way counts as inactive or inconclusive.

CC(=O)NS(=O)(=O)c1ccc(NC(=O)c2ccc3c(c2)NC(=O)CS3)cc1	none
Cc1ccc(C(=O)O)cc1NC1(c2ccccc2)C(=O)c2ccccc2C1=O	none (no result: IL1B secr inh, SW480 rerep, MCF10A rereplic, Chronic BCR inh)
O=C(Nc1ccccc1-c1ccccc1)c1ccc(Cl)c([N+](=O)[O-])c1	IL1B secr inh -100.3, MCF10A rereplic 9.2µM, TDP1 cell noCPT inconclusive
COc1ccccc1OC(C)C(=O)Nc1ccc(-c2nc3ccccc3s2)cc1 (centres undefined)	TDP1 cell noCPT inconclusive (no result: IL1B secr inh, SW480 rerep, MCF10A rereplic, Chronic BCR inh)
CCNC(=O)CN(C1CCCCC1)S(C)(=O)=O	none
COc1ccc2c(c1)OC[C@H]1[C@H]2N2C(=O)c3ccccc3NC(=O)[C@@]2(C)[C@H]1c1ccccc1	IL1B secr inh -78, TDP1 cell CPT inconclusive, SW480 rerep inconclusive, Chronic BCR inh inconclusive, TDP1 cell noCPT inconclusive
CCOC(=O)CSc1nnc2n(C3CCCCC3)c(=O)c3c4c(sc3n12)CCCC4	TDP1 cell CPT inconclusive, TDP1 cell noCPT inconclusive
Cc1ccc(NC(=O)COc2ccccc2)c(NC(=O)c2ccccc2C)c1	TDP1 cell CPT inconclusive, SW480 rerep inconclusive, TDP1 cell noCPT 20.6µM (no result: Chronic BCR inh)
CC(C)CC(C(=O)O)N1C(=O)C2C3C=CC(C2C1=O)C1C(=O)N(C(CC(C)C)C(=O)O)C(=O)C31 (centres undefined)	none
CC1CCc2cc(F)ccc2N1S(=O)(=O)c1ccc(Cl)nc1 (centres undefined)	TDP1 cell CPT 14.6µM, SW480 rerep inconclusive, MCF10A rereplic inconclusive, Chronic BCR inh inconclusive, TDP1 cell noCPT inconclusive
O=C(NCc1ccccc1Cl)C1CCCN1C(=O)Nc1ccccc1 (centres undefined)	none
CC1CN(CC(=O)NCc2ccc(Cl)cc2)CC(C)O1 (centres undefined)	none
Cc1ccc(C(O)c2nc3ccccc3n2C(C)C)cc1 (centres undefined)	TDP1 cell CPT inconclusive, TDP1 cell noCPT inconclusive
NC1=NC[C@H](Cc2ccccc2)N1CCc1cccc(F)c1	TDP1 cell CPT 13µM, TDP1 cell noCPT 12µM
Cc1sc2ncnc(SCC(=O)NNC(=O)COc3cccc4ccccc34)c2c1C	TDP1 cell CPT inconclusive, SW480 rerep inconclusive, MCF10A rereplic 23µM, TDP1 cell noCPT inconclusive
COc1ccc(-c2csc(NC(=O)CS(=O)(=O)c3ccccc3)n2)cc1	TDP1 cell CPT inconclusive, TDP1 cell noCPT 23µM
Cc1ccc(-c2c[n+](CC(=O)Nc3ccc(C)cc3C)c3n2CCC3)cc1	IL1B secr inh -73, TDP1 cell CPT inconclusive, SW480 rerep inconclusive, MCF10A rereplic inconclusive, TDP1 cell noCPT 15µM
CCOC(=O)Nc1ccc2c(c1)N(C(=O)CCN(C)C)c1ccccc1CC2	IL1B secr inh -69, MCF10A rereplic inconclusive, Chronic BCR inh inconclusive
CCOC(=O)C1(C)NC(c2ccc(OC)c(OC)c2)C2C(=O)N(CC)C(=O)C21 (centres undefined)	none
CC(C)(C)N1CC(C(=O)Nc2ccc(C#N)cc2)CC1=O (centres undefined)	none
CC(=O)Nc1cccc(NC(=O)CCNC(=O)c2ccc(Cl)cc2)c1	none
CCOC(=O)Cn1cc(C(=O)c2ccco2)c2ccccc21	TDP1 cell noCPT inconclusive
O=C(N/N=C/c1ccc2cccc(OCc3ccccc3)c2n1)c1ccc(Br)cc1	TDP1 cell CPT 16.4µM, MCF10A rereplic inconclusive, Chronic BCR inh inconclusive, TDP1 cell noCPT inconclusive
COc1ccccc1/C=C/c1nc2ccccc2n1C(C)C	TDP1 cell CPT 18µM, TDP1 cell noCPT 21µM (no result: IL1B secr inh, SW480 rerep, MCF10A rereplic, Chronic BCR inh)
O=C(CNC(=O)c1ccccc1)NCC(=O)OCC(=O)c1ccc2ccccc2c1	TDP1 cell CPT inconclusive (no result: IL1B secr inh, SW480 rerep, MCF10A rereplic, Chronic BCR inh)
COc1ccc(C(=O)NCC(c2ccco2)N2CCc3ccccc32)cc1 (centres undefined)	TDP1 cell CPT 3.7µM, SW480 rerep inconclusive, MCF10A rereplic 5.8µM, Chronic BCR inh inconclusive, TDP1 cell noCPT 2.6µM
O=C1NC(=S)N/C1=C/c1cc([N+](=O)[O-])ccc1O	SW480 rerep 10µM

Screens as filed in PubChem.
